Bioassay records as filed in PubChem BioAssay.
HT1080-NT tox: kills 2HG-producing HT-1080-NT fibrosarcoma cells; HT-1080-NT fibrosarcoma viability, CellTiter-Glo ATP luminescence, 48 h; Potency, µM (highest dose often 46.1 µM), hits mostly cytotoxic; 360,000 compounds, 1.6% hits;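 further: NT is the 2HG producing partner of a matched IDH1 knockdown line; nearly all actives have a fitted effect of over 55% in size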
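HT-1080-NT; 750 cells/well; 5% FBS RPMI; 48 h compound, 37 degrees C; CellTiter-Glo luminescence; curve fitting and curve-class assignment.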
TDP1 cell noCPT: qHTS for Inhibitors of human tyrosyl-DNA phosphodiesterase 1 (TDP1): qHTS in cells in absence of CPT | DT40 Tdp1-/- hTDP1 cells, no CPT, ATP luminescence, 48 h | Potency, µM (top dose mostly 46.2 µM), hits mostly inhibitors | 420,000 compounds, 15% hits | AID 686978, 2013; further: nearly all actives have a fitted effect of over 55% in size
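No-CPT arm: Tdp1-/-;hTDP1 DT40 cells (400/well) plus compounds, incubated ≥48 hr at 37 °C. Readout CellTiter-Glo luminescence.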
DT40 TDP1 CPT: growth inhibition of DT40 Tdp1-/-;hTDP1 cells with camptothecin (screen for TDP1 inhibitors) | chicken DT40 Tdp1-/-;hTDP1 cells + 20 nM CPT, ATP luminescence, 48 h | Potency, µM (series often up to 46.2 µM), actives largely listed as inhibitors | 420,000 compounds, 12% hits | AID 686979; further: nearly all actives have a fitted effect of over 55% in size
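Chicken DT40 Tdp1-/- cells complemented with human TDP1, 400 cells/well, exposed to compounds plus 20 nM camptothecin for at least 48 h at 37 C; viability read as ATP content by CellTiter-Glo luminescence.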
IL1B secr inh: inhibitors of inflammasome signaling (IL-1 beta secretion); THP-1 LPS/ATP IL-1B secretion, AlphaLISA, 16 h; active compounds read low; activity change, % at 57.5 µM; 360,000 compounds, 4.7% hits; in the data active means activity change below about -50%; inconclusive means mostly about -30% to -49%
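THP-1 cells pretreated 1 hr with compounds (up to 57.5 uM final), then stimulated with LPS (250 ng/mL final) plus ATP (1.25 mM final); secreted IL-1B measured by AlphaLISA after 16 hr, decreased signal indicating inhibition.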
HT1080 IDH1KD tx: toxicity to HT-1080 IDH1 knockdown cells (counter line); HT-1080 IDH1 knockdown viability, ATP luminescence, 48 h; Potency, µM (highest dose often 46.1 µM), actives largely listed as cytotoxic; 360,000 compounds, 2% hits
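After a 2 h attachment period, IDH1KD HT-1080 cells took pin-transferred compound for 48 h at 37 °C; ATP-based luminescence after 10 min room-temperature reagent incubation reported viability.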
Large screens that a line does not name were inactive. This is a sample that favours compounds with a hit; in the whole collection about 19% have one here. Unless noted, the call rests on the fitted dose curve; in most records, active means well fitted curve in the direction sought with a large enough effect; inconclusive means small, poorly fitted or top-dose-only effect, or another doubt; inactive means no such curve, though single readings can be large; an effect the other way counts as inactive or inconclusive.

CC(C)Oc1cccc(C(=O)C2CCCN(C(=O)c3ccnn3C)C2)c1 (stereo not drawn)	TDP1 cell noCPT 20.6µM, DT40 TDP1 CPT inconclusive
C[C@H](NC(=O)c1nc[nH]c1C(=O)NCc1ccc(CNC(=O)OC(C)(C)C)cc1)C(=O)OC(C)(C)C	TDP1 cell noCPT 16.4µM, DT40 TDP1 CPT 18.4µM
COCCn1c(=O)c(CCc2ccccc2)nc2cnc(Oc3ccccc3)nc21	none (no result: HT1080-NT tox, IL1B secr inh, HT1080 IDH1KD tx)
CCCOC(=O)c1c(NC(=O)C(C)Sc2nc(-c3ccccc3)cc(C(F)(F)F)n2)sc(C(=O)N(C)C)c1C (stereo not drawn)	TDP1 cell noCPT 15µM, DT40 TDP1 CPT inconclusive (no result: HT1080-NT tox, IL1B secr inh, HT1080 IDH1KD tx)
COc1cccc(N(Cc2nnc3n2CCCCC3)C(=O)Nc2cccc(Cl)c2)c1	none (no result: HT1080-NT tox, IL1B secr inh, HT1080 IDH1KD tx)
Cc1ccc(NC(=O)CSc2nnc(-c3ccccc3)n2C)cc1	none (no result: HT1080-NT tox, IL1B secr inh, HT1080 IDH1KD tx)
CCC(C)Oc1cccc(C(=O)Nc2ccccc2N2CCOCC2)c1 (stereo not drawn)	TDP1 cell noCPT 18µM, DT40 TDP1 CPT inconclusive
CC(=O)c1c(C)[nH]c(C(=O)Nc2cccc(C)c2C)c1C	none
CC(=NC(C)C)C1=C(O)C(C)OC1=O (stereo not drawn)	none
O=C(Nc1nnc(-c2ccncc2)o1)c1ccc(Br)s1	TDP1 cell noCPT 13µM, DT40 TDP1 CPT 15µM, HT1080 IDH1KD tx inconclusive
COc1ccc(NC(=O)c2cc(-c3cc(C)cc(C)c3O)n[nH]2)cc1Cl	TDP1 cell noCPT inconclusive, DT40 TDP1 CPT 21µM, IL1B secr inh -79, HT1080 IDH1KD tx inconclusive
O=S(=O)(c1ccccc1)N1CCN(C(=S)Nc2ccc(Br)cc2)CC1	DT40 TDP1 CPT inconclusive, IL1B secr inh -50.4
CCOc1cc(C2c3c(-c4ccccc4O)n[nH]c3C(=O)N2CCc2ccccc2)ccc1O (stereo not drawn)	TDP1 cell noCPT inconclusive, DT40 TDP1 CPT 16µM (no result: HT1080-NT tox, IL1B secr inh, HT1080 IDH1KD tx)
O=C(CN1C(=O)NC2(CCCCCC2)C1=O)Nc1cccc(F)c1	none
COc1cccc(NC(=O)c2ccc(NCCCN3CC(C)CC(C)C3)c([N+](=O)[O-])c2)c1 (stereo not drawn)	HT1080-NT tox inconclusive, TDP1 cell noCPT inconclusive, HT1080 IDH1KD tx inconclusive
O=C(CSc1nnc2ccc(-c3ccc(F)cc3)nn12)N1CCOCC1	none
Cc1c(C(=O)NCC(C)(C)N2CCOCC2)cnn1-c1nccc(-c2cccs2)n1	none (no result: HT1080-NT tox, IL1B secr inh, HT1080 IDH1KD tx)
CC(=Nc1ccccc1)C1=C(O)C(Cc2ccc(F)cc2)NC1=O (stereo not drawn)	HT1080-NT tox 2.59µM, TDP1 cell noCPT 1.16µM, DT40 TDP1 CPT 1.03µM, HT1080 IDH1KD tx 2.59µM
Cc1ccc(CN(C(=O)c2ccccc2[N+](=O)[O-])C2CCS(=O)(=O)C2)o1 (stereo not drawn)	none
CSc1ccc(/C=N/NC(=O)c2ccccc2Cl)cc1	HT1080-NT tox inconclusive, TDP1 cell noCPT 13µM, DT40 TDP1 CPT 16µM, HT1080 IDH1KD tx inconclusive
Cc1cc(NC(=O)c2cc(-c3ccc(OC(C)C)cc3)nc3ccccc23)no1	TDP1 cell noCPT 8.2µM
O=C(CSC1=Nc2ccccc2N=C(c2ccc(F)cc2)C1)NCc1ccccc1Cl	TDP1 cell noCPT inconclusive, DT40 TDP1 CPT 23µM (no result: HT1080-NT tox, IL1B secr inh, HT1080 IDH1KD tx)
Cc1ccc(Cl)cc1NC(=O)c1oc2ccc(S(=O)(=O)N3CCCCC3)cc2c1C	none (no result: HT1080-NT tox, IL1B secr inh, HT1080 IDH1KD tx)
CCCCSc1nc(C)cc(SCC(=O)N/N=C/c2cccc(OC)c2O)n1	HT1080-NT tox inconclusive, TDP1 cell noCPT 1.3µM, DT40 TDP1 CPT 1.5µM, HT1080 IDH1KD tx inconclusive
COc1ccc(N2CCN(C(=O)C3CCCN(c4ncnc5c4nc4n5CCCCC4)C3)CC2)cc1 (stereo not drawn)	TDP1 cell noCPT 16µM, DT40 TDP1 CPT 21µM
COc1ccc(NC(=O)C[C@H]2C(=O)N(Cc3ccccc3)C[C@@H]2Cc2ccccc2)cc1	TDP1 cell noCPT inconclusive, DT40 TDP1 CPT 18µM, IL1B secr inh inconclusive
Cc1ccccc1OCC(=O)N/N=C/c1cccc2cccnc12	TDP1 cell noCPT 20.6µM, DT40 TDP1 CPT inconclusive, HT1080 IDH1KD tx inconclusive
CC(=O)c1ccc(OCC(=O)N(C)CC(=O)Nc2ccc(N3CCOCC3)cc2)cc1	none
Cc1n[nH]c(C)c1S(=O)(=O)N(CC(=O)Nc1ccc2c(c1)OCCO2)c1ccc(C(C)C)cc1	TDP1 cell noCPT inconclusive
COC(=O)c1c(-n2c(C)cc(C=O)c2C)sc2c1CCCC2	TDP1 cell noCPT 22µM, DT40 TDP1 CPT inconclusive, IL1B secr inh -63
CCOc1ccc(C(=O)Nc2ccc3c(c2)OCCO3)cc1	none
CCOc1cc(C2C3=C(CC(C)(C)CC3=O)N(C)C3=C2C(=O)CC(C)(C)C3)ccc1O	none
CC(=O)c1ccc(N=C2C(=O)Nc3ccccc32)cc1	TDP1 cell noCPT 13µM, DT40 TDP1 CPT inconclusive
CC(=O)c1cccc(NC(=O)N2CCCC2C(=O)Nc2ccc3c(c2)OCO3)c1 (stereo not drawn)	none
CCNc1nc(NCC)n2c(SC(C(=O)Nc3cc(C)ccc3OC)c3ccccc3)nnc2n1 (stereo not drawn)	TDP1 cell noCPT inconclusive, DT40 TDP1 CPT inconclusive, IL1B secr inh -104
O=C(NCc1nnc(SCc2ccc(F)cc2)n1-c1ccccc1)C12CC3CC(CC(C3)C1)C2	TDP1 cell noCPT 5.8µM, DT40 TDP1 CPT 16.4µM, IL1B secr inh -79.1
CC(C)N1CCN(c2ccc(OC[C@H]3CO[C@](Cn4cncn4)(c4ccc(Cl)cc4Cl)O3)cc2)CC1	HT1080-NT tox inconclusive, TDP1 cell noCPT inconclusive, DT40 TDP1 CPT inconclusive, HT1080 IDH1KD tx inconclusive
O=C(O)CCC(=O)Nc1cccc(-c2nc3ccccc3o2)c1	none
Cc1ccc(C2(CC(=O)Nc3nccs3)CCOC(C(C)C)C2)cc1 (stereo not drawn)	none
Cc1cc(C(=O)OCC(=O)Nc2cccc(S(N)(=O)=O)c2)c2ccccc2n1	none
COc1cc2c(-c3ccc(O)cc3)nc3c(c(C)nn3-c3ccccc3)c2cc1OC	TDP1 cell noCPT 18µM, DT40 TDP1 CPT 12µM
COc1ccc(Nc2nc(-c3cccc(OC)c3O)nc3ccccc23)cc1	TDP1 cell noCPT 16.4µM, DT40 TDP1 CPT inconclusive, HT1080 IDH1KD tx inconclusive
O=C(CN1C(=O)COc2ccc(S(=O)(=O)N3CCCC3)cc21)N1CCN(c2ccccc2)CC1	TDP1 cell noCPT inconclusive (no result: HT1080-NT tox, IL1B secr inh, HT1080 IDH1KD tx)
COc1cccc(N2CCN(S(=O)(=O)c3ccc(-c4cc(C(F)(F)F)on4)s3)CC2)c1	none (no result: HT1080-NT tox, IL1B secr inh, HT1080 IDH1KD tx)
Cc1cc2n(n1)C(c1sccc1C)Nc1c(C)cccc1-2 (stereo not drawn)	TDP1 cell noCPT inconclusive, DT40 TDP1 CPT inconclusive
Cc1ccccc1-c1n[nH]nc1C1=CC(=O)CC(C)(C)C1	none
COc1ccc(NC(=O)CCCn2c(=O)c3sccc3n(Cc3ccc(C)cc3)c2=O)cc1	TDP1 cell noCPT inconclusive
Nc1c(Br)cc(Br)c2c1C(=O)c1c(cccc1S(=O)(=O)O)C2=O	TDP1 cell noCPT inconclusive
Clc1ccc(-c2nnc(-c3ccccc3)c(-c3ccccc3)n2)cc1	none
COc1ccc(N2CC(c3nc(-c4cc(OC)c(OC)c(OC)c4)no3)CC2=O)cc1Cl (stereo not drawn)	TDP1 cell noCPT 16µM, DT40 TDP1 CPT inconclusive (no result: HT1080-NT tox, IL1B secr inh, HT1080 IDH1KD tx)
CCN1CCCC1CN(Cc1cc2ccc(C)c(C)c2[nH]c1=O)C(=O)Nc1ccccc1OC (stereo not drawn)	TDP1 cell noCPT inconclusive, DT40 TDP1 CPT 18µM, IL1B secr inh inconclusive
CCN(CC)c1ccc(/C=N/NC(=O)c2ccco2)cc1	HT1080-NT tox inconclusive, TDP1 cell noCPT 3.26µM, DT40 TDP1 CPT inconclusive, HT1080 IDH1KD tx 2.59µM
